PubChem BioAssay (EPA / NIEHS)
Where “and” joins values, the source holds several entries; their conditions need not be identical. Identical values can stand only once. Some structures have more than one record in an assay (separate samples or runs), and their calls can disagree. Calls of active or inactive are those of the source. How the source made its calls: active means hit-call score of the fitted dose curve at least 0.9, where 1 is the maximum; inactive means score below 0.9.

What was measured:
[1] = BSK_3C_SRB: Viability Assessment in the BioMAP Diversity Plus: 3C Assay (AID 2283023); details: primary human endothelial cells (HUVEC);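 further: fitted both ways against DMSO so a hit may be signal rise or drop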
Summary of the method: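 Absorbance at 560 nm of sulforhodamine B-stained (0.1%) total protein served as a cytotoxicity readout in human umbilical vein endothelial cells, 24 h after chemical treatment. Signal was fitted bidirectionally relative to DMSO.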

[2] = read-out: Matrix Metallopeptidase 1 (MMP1), MMP1 (gene 4312); assay: BSK_BE3C_MMP1: BioMAP Diversity Plus: BE3C Assay for Matrix Metallopeptidase 1 (MMP1) Biomarker Activity (AID 2283024); details: primary human bronchial epithelial cells; actives raise or lower the signal
Summary of the method: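 Human bronchial epithelial cells (BE3C system) exposed to compound for 24 h; MMP1 then quantified by ELISA. Activity was fitted in both directions relative to DMSO.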

[3] = BSK_3C_Vis: BioMAP Diversity Plus: 3C Assay for Morphology Visualization (AID 2283025); details: primary human endothelial cells (HUVEC);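 further: fitted both ways so gain or loss versus DMSO counts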;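 on AC50: light microscopy image of cell morphology used as background control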
Summary of the method: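 Chemicals were added to primary human umbilical vein endothelium, cells were incubated 24 h, and morphology was then visualized by light microscopy. Gain or loss of signal was fitted bidirectionally relative to DMSO.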

[4] = read-out: Pselectin, SELP (gene 6403); assay: BSK_4H_Pselectin: BioMAP Diversity Plus: 4H Assay for Pselectin Biomarker Activity (AID 2283026); details: primary human endothelial cells (HUVEC); actives raise or lower the signal
Summary of the method: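 ELISA read-out of P-selectin on human umbilical vein endothelium after 24 h of dosing. Values derive from bidirectional fitting relative to DMSO. Parallel SRB protein staining flagged overt cytotoxicity.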

[5] = BSK_4H_SRB: Viability Assessment in the BioMAP Diversity Plus: 4H Assay (AID 2283027); details: primary human endothelial cells (HUVEC);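 further: cells exposed to compound for 24 h before staining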;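 on AC50: curves fitted both ways versus DMSO so AC50 may be loss or gain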
Summary of the method: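 Absorbance at 560 nm of SRB-stained total protein served as the viability read-out in confluent primary human umbilical vein endothelium 24 h after chemical treatment. Curves were fitted bidirectionally against DMSO as negative control.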

[6] = BSK_BE3C_SRB: Viability Assessment in the BioMAP Diversity Plus: BE3C Assay (AID 2283028); details: primary human bronchial epithelial cells;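 on AC50: fitted both ways so AC50 may mark signal gain or loss versus DMSO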
Summary of the method: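 Cells (human bronchial epithelial, primary) are treated with chemicals, and after 24 h the parallel cultures are fixed in 10% TCA. These are then stained with 0.1% SRB and read at 560 nm. Gain or loss of signal is fitted relative to DMSO.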

[7] = read-out: Thrombomodulin, THBD (gene 7056); assay: BSK_3C_Thrombomodulin: BioMAP Diversity Plus: 3C Assay for Thrombomodulin Biomarker Activity (AID 2283029); details: primary human endothelial cells (HUVEC); actives raise or lower the signal
Summary of the method: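 Read-out is ELISA of thrombomodulin on human umbilical vein endothelium 24 h after chemical dosing. Gain or loss of signal is scored relative to DMSO. Overt cytotoxicity is checked in parallel cultures by sulforhodamine B staining.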

[8] = read-out: Urokinase-type plasminogen activator receptor (uPAR), PLAUR (gene 5329); assay: BSK_4H_uPAR: BioMAP Diversity Plus: 4H Assay for Urokinase-type plasminogen activator receptor (uPAR) Biomarker Activity (AID 2283030); details: primary human endothelial cells (HUVEC); actives raise or lower the signal
Summary of the method: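 Cell-surface uPAR ELISA signal, measured 24 h after dosing human umbilical vein endothelial cells, was analyzed with bidirectional fitting relative to DMSO. Parallel SRB staining of total protein tracked overt cytotoxicity.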

[9] = read-out: Vascular endothelial growth factor receptor 2 (Homo sapiens) (UniProt P35968); assay: BSK_4H_VEGFRII: BioMAP Diversity Plus: 4H Assay for Vascular endothelial growth factor receptor 2 (VEGFR2) Biomarker Activity (AID 2283031); details: primary human endothelial cells (HUVEC); actives raise or lower the signal;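 on AC50: cell-surface VEGFR2 protein level quantified by ELISA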
Summary of the method: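 ELISA read-out of VEGFRII in primary human umbilical vein endothelium, taken 24 h after chemical treatment. Responses are expressed relative to DMSO, with bidirectional fitting.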

[10] = read-out: Vascular cell adhesion molecule 1 (VCAM1), VCAM1 (gene 7412); assay: BSK_4H_VCAM1: BioMAP Diversity Plus: 4H Assay for Vascular cell adhesion molecule 1 (VCAM1) Biomarker Activity (AID 2283033); details: primary human endothelial cells (HUVEC); actives raise or lower the signal
Summary of the method: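 ELISA read-out of VCAM-1 on human umbilical vein endothelium 24 hours after chemical dosing; gain or loss of signal was fitted relative to DMSO, with sulforhodamine B staining of parallel cultures flagging overt cytotoxicity.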

[11] = read-out: Interferon-gamma inducible Protein 10 (IP10), CXCL10 (gene 3627); assay: BSK_BE3C_IP10: BioMAP Diversity Plus: BE3C Assay for Interferon-gamma inducible Protein 10 (IP10) Biomarker Activity (AID 2283034); details: primary human bronchial epithelial cells; actives raise or lower the signal
Summary of the method: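 Chemical is dosed onto human lung bronchial epithelial primary cells, cultures are incubated 24 h, and IP-10 is then quantified by ELISA. Gain or loss of signal is fitted in both directions relative to DMSO.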

[12] = read-out: Monokine induced gamma interferon (MIG), CXCL9 (gene 4283); assay: BSK_BE3C_MIG: BioMAP Diversity Plus: BE3C Assay for Monokine induced gamma interferon (MIG) Biomarker Activity (AID 2283035); details: primary human bronchial epithelial cells; actives raise or lower the signal
Summary of the method: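 MIG level was determined by ELISA after 24 h chemical treatment of primary human bronchial epithelial cells. Values were fitted bidirectionally with DMSO as the negative control and activity baseline.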

[13] = read-out: Transforming growth factor beta 1 (TGFb1), TGFB1 (gene 7040); assay: BSK_BE3C_TGFb1: BioMAP Diversity Plus: BE3C Assay for Transforming growth factor beta 1 (TGFb1) Biomarker Activity (AID 2283036); details: primary human bronchial epithelial cells; actives raise or lower the signal
Summary of the method: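 Primary human lung bronchial epithelial cells; compound exposure 24 h; TGF-b1 by ELISA; bidirectional fit, DMSO baseline. Parallel SRB total-protein staining for cytotoxicity.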

[14] = read-out: Plasminogen activator inhibitor-1 (PAI1), SERPINE1 (gene 5054); assay: BSK_BE3C_PAI1: BioMAP Diversity Plus: BE3C Assay for Plasminogen activator inhibitor-1 (PAI1) Biomarker Activity (AID 2283037); details: primary human bronchial epithelial cells; actives raise or lower the signal
Summary of the method: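 Primary human lung bronchial epithelial cells; chemical dosing; 24 h; PAI-1 measured by ELISA; bidirectional fit referenced to DMSO as negative control.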

[15] = read-out: urokinase plasminogen activator (uPA), PLAU (gene 5328); assay: BSK_BE3C_uPA: BioMAP Diversity Plus: BE3C Assay for urokinase plasminogen activator (uPA) Biomarker Activity (AID 2283038); details: primary human bronchial epithelial cells; actives raise or lower the signal
Summary of the method: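 Bronchial epithelial cells (human, primary); chemical 24 h; uPA by ELISA; bidirectional fit vs DMSO. SRB (0.1%, after 10% TCA fixation, 560 nm) in parallel cultures for cytotoxicity.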

[16] = read-out: Urokinase-type plasminogen activator receptor (uPAR), PLAUR (gene 5329); assay: BSK_BE3C_uPAR: BioMAP Diversity Plus: BE3C Assay for Urokinase-type plasminogen activator receptor (uPAR) Biomarker Activity (AID 2283039); details: primary human bronchial epithelial cells; actives raise or lower the signal
Summary of the method: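 Human bronchial epithelial primary cells; chemical exposure 24 h; uPAR by ELISA; bidirectional fit vs DMSO control.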

[17] = read-out: Interleukin-6 (IL6), IL6 (gene 3569); assay: BSK_CASM3C_IL6: BioMAP Diversity Plus: CASM3C Assay for Interleukin-6 (IL6) Biomarker Activity for (AID 2283040); details: primary human coronary artery smooth muscle cells; actives raise or lower the signal
[18] = read-out: Tissue plasminogen activator (tPA), PLAT (gene 5327); assay: BSK_BE3C_tPA: BioMAP Diversity Plus: BE3C Assay for Tissue plasminogen activator (tPA) Biomarker Activity (AID 2283041); details: primary human bronchial epithelial cells; actives raise or lower the signal
Summary of the method: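 Primary human lung bronchial epithelial cultures receive test chemical; after 24 h, tPA is quantified by ELISA, and gain or loss of signal is fitted bidirectionally relative to DMSO baseline.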

[19] = read-out: Interleukin-8 (IL8), CXCL8 (gene 3576); assay: BSK_CASM3C_IL8: BioMAP Diversity Plus: CASM3C Assay for Interleukin-8 (IL8) Biomarker Activity (AID 2283042); details: primary human coronary artery smooth muscle cells; actives raise or lower the signal;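 further: IL-8 protein level quantified by ELISA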
[20] = read-out: Human Leukocyte Antigen - DR isotype (HLADR), HLA-DRA (gene 3122); assay: BSK_BE3C_HLADR: BioMAP Diversity Plus: BE3C Assay for Human Leukocyte Antigen - DR isotype (HLADR) Biomarker Activity (AID 2283032); details: primary human bronchial epithelial cells; actives raise or lower the signal
Summary of the method: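 ELISA read-out of HLA-DR on human lung bronchial epithelial primary cells, measured 24 h post-dosing. Both increases and decreases were scored relative to DMSO vehicle.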

Measured: AC50

Oc1ccc(Cl)cc1Cl
inactive: [1] | [2] | [3] | [4] | [5] | [6] | [7] | [8] | [9] | [10] | [11] | [12] | [13] | [14] | [15] | [16] | [17] | [18] | [19]

CCC(C)(c1ccc(O)cc1)c1ccc(O)cc1
inactive: [6] | [7] | [9] | [12] | [13] | [14] | [16] | [17] | [18] | [19]
active: [1] 30 µM | [2] 20 µM | [3] 39 µM | [4] 32.1 µM | [5] 24.3 µM | [8] 34.8 µM | [11] 28.9 µM | [15] 4.96 µM

Cc1ccccc1O
inactive: [1] | [2] | [3] | [4] | [5] | [6] | [7] | [8] | [9] | [20] | [10] | [11] | [12] | [13] | [14] | [15] | [16] | [17] | [18] | [19]

CCC(C)c1cc([N+](=O)[O-])cc([N+](=O)[O-])c1O (stereo not given)
active: [1] 10 µM | [3] 9.8 µM | [4] 10.6 µM | [5] 12.6 µM | [8] 11.5 µM | [9] 8.81 µM | [20] 20 µM | [10] 9.62 µM | [11] 1.87 µM | [13] 0.911 µM | [14] 1.39 µM | [15] 4.72 µM | [18] 1.28 µM
inactive: [2] | [6] | [7] | [12] | [16] | [17] | [19]

O=C(O)C(F)(F)C(F)(F)C(F)(F)C(F)(F)C(F)(F)C(F)(F)C(F)(F)C(F)(F)C(F)(F)F
active: [1] 31.3 µM and 53 µM and 51.6 µM | [2] 32.4 µM | [5] 36.5 µM and 52.1 µM and 55 µM | [6] 29.6 µM and 12.6 µM and 15.8 µM | [8] 47 µM and 55 µM | [9] 43.2 µM and 55.4 µM | [10] 33.8 µM and 46.9 µM and 46 µM | [11] 9.39 µM and 8.59 µM and 8.35 µM | [12] 28.6 µM and 26.9 µM and 12.7 µM | [13] 10 µM | [14] 14.2 µM and 14.4 µM and 12.8 µM | [15] 16.1 µM and 7.94 µM | [16] 30.8 µM and 16.4 µM and 14.7 µM | [18] 14.9 µM and 14.1 µM and 14.5 µM
inactive: [2] | [3] | [7] | [8] | [9] | [15] | [17] | [19]

N#Cc1ccc(N(CC(N)=O)CC(F)(F)F)cc1C(F)(F)F
inactive: [1] | [2] | [3] | [4] | [5] | [6] | [7] | [8] | [9] | [20] | [10] | [11] | [12] | [13] | [14] | [15] | [16] | [17] | [18] | [19]

CCOCCOC(C)=O
inactive: [1] | [2] | [3] | [4] | [5] | [6] | [7] | [8] | [9] | [10] | [11] | [12] | [13] | [14] | [15] | [16] | [17] | [18] | [19]

CC(C)(O)C(=O)Nc1ccc([N+](=O)[O-])c(C(F)(F)F)c1
active: [11] 24.6 µM | [17] 29.1 µM
inactive: [1] | [2] | [3] | [4] | [5] | [6] | [7] | [8] | [9] | [10] | [12] | [13] | [14] | [15] | [16] | [18] | [19]

Cc1ccc(O)c(C)c1
active: [10] 5.94 µM | [17] 1.29 µM
inactive: [1] | [2] | [3] | [4] | [5] | [6] | [7] | [8] | [9] | [11] | [12] | [13] | [14] | [15] | [16] | [18] | [19]

NS(=O)(=O)C(F)(F)C(F)(F)C(F)(F)C(F)(F)C(F)(F)C(F)(F)C(F)(F)C(F)(F)F
inactive: [7] | [9] | [12] | [15] | [16] | [17] | [18] | [19]
active: [1] 30.8 µM and 44.1 µM and 43.6 µM | [2] 13.4 µM and 7.12 µM and 7.29 µM | [3] 37.5 µM | [5] 26.8 µM and 44.2 µM and 47.6 µM | [6] 25.8 µM and 51.3 µM | [7] 10.9 µM and 16.4 µM | [8] 29.3 µM and 43.7 µM and 45.6 µM | [9] 28.5 µM and 30 µM | [10] 32.1 µM and 50.1 µM and 46 µM | [11] 10.2 µM and 27 µM and 23.1 µM | [12] 58.2 µM and 54.8 µM | [13] 10.5 µM | [14] 10.4 µM and 17.1 µM and 15.5 µM | [15] 47.3 µM and 55.1 µM | [16] 51.1 µM and 54.9 µM | [18] 45.5 µM and 37 µM
